Data reported in PubChem BioAssay (NCATS).
Unmarked numbers belong to inactive results. Calls come from the whole dose curve; as a rule, active = well fitted cell-killing curve with a large enough effect; inconclusive = small, poorly fitted or top-dose-only effect; inactive = flat fitted curve, though single readings scatter.

Assay: MultiTox-Fluor Cytotoxicity Assay - LYMP1-003 - Live Cells (AID 962);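 note: 0% = DMSO only and full loss = 92 µM tetraoctylammonium bromide; cytotoxic hits lower the live-cell protease signal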
Settings: LYMP1-003 lymphoblastoid cells, MultiTox-Fluor live-cell protease fluorescence; series mostly up to 92.2 µM; activity change, negative = fewer live cells: at the top concentration
From the text: NIH Chemical Genomics Center [NCGC]
NIH Molecular Libraries Screening Centers Network [MLSCN]
National Institutes of Environmental Health Sciences [NIEHS]
National Toxicology Program [NTP]
We have developed a 1536-well cell-based assay for quantitative high throughput screening (qHTS) against a number of cell lines to determine in vitro cytotoxicity of small molecules. This particular assay uses a human lymphoblastoid cell line (LYMP1-003) purchased from Coriell Institute.
NCGC Assay Protocol Summary:
The MultiTox-Fluor Cytotoxicity Assay (Promega) is a homogeneous method to simultaneously measure the relative number of live and dead cells in culture by detecting changes in cell membrane integrity. There are two fluorogenic peptide substrates in the assay reagent. Viable cells are determined when the cell-permeant substrate (GF-AFC) enters the cell and is cleaved by protease from live cells resulting in liberated fluorophore. This live-cell protease activity restricted to viable cells is proportional to cell number. The dead cells are determined by using fluorogenic cell-impermeant peptide substrate (bis-AAF-R110) which cleaved by dead cell proteases leaking from damaged cell membrane.
Using the MultiTox-Fluor Cytotoxicity Assay, the relative number of live cells was measured in the lymphoblastoid cell line with complete culture medium following compound treatment for 16 hours. The assay was performed in opaque black Kalypsys 1536-well plates. In the screen, tetraoctylammonium bromide was used as positive control. Library compounds were measured for their ability to cause acute toxicity in the cell line, as reflected by a decrease in live cell protease activity, in a concentration-dependent manner. […] AC50 values were determined from concentration-response data modeled with the standard Hill equation.
qHTS protocol for MultiTox-Fluor Cytotoxicity assay
[Step] [Parameter] [Value] [Description]
1. Reagent; 5 uL; 2500 lymphoblastoid cells/well
2. Time; 5 hr; 37 C incubation
4. Controls; 23 nL; Tetraoctylammonium bromide 6.4pM to 92 uM
5. Time; 16 hr; 37 C incubation
6. Reagent; 5 uL; MuliTox-Fluor Assay reagent
7. Time; 60 min; Room Temperature
8. Detection; live-cell fluorescence (Ex/Em=405/510); EnVision plate reader
Keywords: cell viability, cytotoxicity, lymphoblastoid cell line, fluorescence, NTPHTS, NTPHTS_NCGC, NIEHS, EPA, DSSTox, MLSMR, MLSCN, NIH Roadmap, qHTS, NCGC

| Compound | activity change, negative = fewer live cells |
| --- | --- |
| COc1ccc(O)cc1 | -3.15% |
| Cc1c(N(C)C)c(=O)n(-c2ccccc2)n1C | -3.58% |
| CCCCCCCC(=O)OCC(COC(=O)CCCCCCC)OC(=O)CCCCCCC | -2.47% |
| Nc1ccc(S(=O)(=O)c2ccc(N)cc2)cc1 | -2.25% |
| CCN(CC)C(=O)c1cccc(C)c1 | -0.146% |
| CC(=O)Nc1ccc(C(=O)O)cc1 | -5.49% |
| CC(=O)Nc1ccccc1 | -6.04% |
| CC1CC(OC(=O)c2ccccc2O)CC(C)(C)C1 (configuration not stated) | -4.25% |
| CC(=O)NS(=O)(=O)c1ccc(N)cc1 | -8.48% |
| CCCCCC(N)=O | -0.234% |
| Cc1cc(=O)[nH]c(=S)[nH]1 | -2.29% |
| O=C(O)CCCCC1CCSS1 (configuration not stated) | 2.18% |
| Cc1cc(C)nc(NS(=O)(=O)c2ccc(N)cc2)n1 | -4.61% |
| CC(=O)OCC(COC(C)=O)OC(C)=O | -2.06% |
| CCCC(O)C(CC)CO (configuration not stated) | -4.09% |
| CC(=O)Nc1cccc(O)c1 | -10.8% |
| O=C1c2cccc(O)c2C(=O)c2c(O)cccc21 | -9.49% |
| O=C1C(c2[nH]c3ccccc3c2O)=Nc2ccccc21 | -2.15% |
| C=CCNC(N)=S | -3.38% |
| FC(F)(F)C(Cl)Br (configuration not stated) | -5.24% |
| O=C(c1ccccc1)C(O)c1ccccc1 (configuration not stated) | -0.678% |
| CCCCOC(=O)c1ccc(N)cc1 | -1.83% |
